# Records with an inconclusive call do not appear. Where a call stands in place of a potency, no number is given. A number with no mark means an inactive call. Active and inactive are the calls of the source. Unless noted, calls follow the shape of the full dose curve.
# Columns and labels:
# [1] = qHTS assay to identify small molecule agonists of the vitamin D receptor (VDR) signaling pathway - cell viability counter screen (AID 743224; active = well fitted curve in the direction sought with a large enough effect in the repeat runs; an effect the other way counts as inactive or inconclusive; also: series mostly up to about 63 µM; nearly all actives have a fitted effect of over 50% in size)
# How it was run: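 Viability is measured in the same wells as the VDR-bla reporter assay: after 16 h compound treatment and 2 h substrate loading, CellTiter-Glo is added and luminescence read 30 min later.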
# [2] = qHTS assay to identify small molecule antagonists of the vitamin D receptor (VDR) signaling pathway - cell viability counter screen (AID 743225; active = well fitted curve in the direction sought with a large enough effect in the repeat runs; an effect the other way counts as inactive or inconclusive; also: nearly all actives have a fitted effect of over 50% in size)
# How it was run: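 Read-out: CellTiter-Glo luminescence measured 30 min after reagent addition at room temperature. Cells were VDR-bla HEK 293T exposed 16 h at 37C, 5% CO2, to compound with 3 nM final calcitriol agonist.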
# [3] = qHTS assay to identify small molecule agonists of the NFkB signaling pathway (AID 1159509; active = well fitted curve in the direction sought with a large enough effect in the signal ratio in the repeat runs, not every such curve was filed as active; the % refers to the signal ratio; also: series mostly up to about 61 µM)
# How it was run: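 NFkB-bla ME-180 cells carry a beta-lactamase reporter under an NF-kB response element. They were plated overnight, then exposed to compounds for 5 h at 37 C. Read-out is LiveBLAzer FRET after 1.5 hr at room temperature (405 nm excitation; 460/530 nm emission).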
# [4] = qHTS assay to identify small molecule agonists of the NFkB signaling pathway - cell viability counter screen (AID 1159515); also: series mostly up to about 61 µM; nearly all actives have a fitted effect of over 55% in size
# How it was run: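 Multiplexed viability readout: after the 5 hr compound exposure and 1.5 hr FRET substrate step, CellTiter-Glo reagent went into the same NFkB-bla ME-180 wells; ATP luminescence was measured after 30 min at room temperature.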
# [5] = qHTS assay to identify small molecule agonists of the endoplasmic reticulum stress response signaling pathway (AID 1159516; active = well fitted activation curve with a large enough effect in the signal ratio in the repeat runs, not every such curve was filed as active; the % refers to the signal ratio)
# How it was run: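 Tox21 10K library screened in quantitative HTS format on ESRE-bla HeLa cells, a beta-lactamase reporter under ER stress response element control; 5 hr treatment, FRET read.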
# [6] = qHTS assay to identify small molecule agonists of the endoplasmic reticulum stress response signaling pathway - cell viability counter screen (AID 1159517); also: series mostly up to about 61 µM; nearly all actives have a fitted effect of over 50% in size
# How it was run: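 HeLa cells carrying an ESRE-driven beta-lactamase reporter receive compound for 5 hr at 37 C. Cell viability is then gauged with CellTiter-Glo by luminescence, 30 min at room temperature.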
# [7] = qHTS assay to identify small molecule antagonists of the retinoid-related orphan receptor gamma (ROR-gamma) signaling pathway - cell viability counter screen (AID 1159520; active = well fitted curve in the direction sought with a large enough effect in the repeat runs; an effect the other way counts as inactive or inconclusive; also: nearly all actives have a fitted effect of over 50% in size)
# How it was run: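 Cytotoxicity was read from cellular ATP (CellTiter-Glo luminescence) after 16 hr at 37 C with 1 uM doxycycline induction. The inducer was added 2 hr after compound transfer to Tet-on ROR gamma CHO cells.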
# [8] = qHTS assay to identify small molecule agonists of the AP-1 signaling pathway - cell viability counter screen (AID 1159525); also: nearly all actives have a fitted effect of over 55% in size
# How it was run: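 Luminescent ATP readout (Cell Titer Glo, 30 min RT), normalised to DMSO and tetra n-octyl ammonium bromide controls. Cells were ME-180 AP-1-bla in 0.5% dialyzed FBS Opti-MEM, with a 5 h, 37 °C compound exposure.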
# [9] = qHTS assay to identify small molecule agonists of the AP-1 signaling pathway (AID 1159526)
# [10] = molecular target: Nuclear receptor ROR-gamma (Homo sapiens) (UniProt P51449); assay: qHTS assay to identify small molecule antagonists of the retinoid-related orphan receptor gamma (ROR-gamma) signaling pathway (AID 1159521; active = well fitted curve in the direction sought with a large enough effect in the repeat runs; an effect the other way counts as inactive or inconclusive; also: nearly all actives have a fitted effect of over 50% in size; also: potency is read from the fitted curve at half-maximal effect)
# How it was run: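 CHO Tet-on RORγ, RORE-luc reporter. Cpd 2 h pre-incubation, then dox hyclate 1 uM final, 16 h, 37 C/5% CO2. ONE-Glo luminescence; decrease = antagonist.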
Structure (SMILES),Potency [1],Potency [2],outcome [3],outcome [4],outcome [5],outcome [6],outcome [7],Potency [8],outcome [9],Potency [10]
Oc1ccc(C2CNCCc3c2cc(O)c(O)c3Cl)cc1 (stereo not drawn),inactive,inactive,inactive,inactive,inactive,inactive,inactive,inactive,inactive,
CC1=CC(C)C(C=O)CC1 (stereo not drawn),inactive,inactive,inactive,inactive,inactive,inactive,inactive,,inactive,
CCOC(=O)C(=O)OCC,inactive,inactive,inactive,inactive,inactive,inactive,,inactive,inactive,
COC(C)(C)CCCC(C)CC=O (stereo not drawn),inactive,inactive,inactive,inactive,inactive,inactive,,inactive,inactive,
O=C(c1ccccc1)C1CCCCC1,,,inactive,inactive,inactive,inactive,,inactive,inactive,inactive
COC(=O)c1cc(C(=O)OC)cc(S(=O)(=O)O)c1,inactive,inactive,inactive,inactive,inactive,inactive,,inactive,inactive,inactive
C[N+](C)(C)CC(O)CC(=O)[O-] (stereo not drawn),inactive,inactive,inactive,inactive,inactive,inactive,inactive,inactive,inactive,
CC(=O)Nc1c(I)cc(I)c(C(=O)O)c1I,inactive,inactive,inactive,inactive,inactive,inactive,,,inactive,inactive
CC(C)=CCCC(C)CC(=O)O (stereo not drawn),inactive,inactive,inactive,inactive,inactive,inactive,,inactive,inactive,inactive
Cc1ccc(C#N)cc1,inactive,inactive,inactive,inactive,inactive,inactive,,inactive,inactive,
Cc1cc(O)cc2c1O[C@](C)(CCC[C@H](C)CCC[C@H](C)CCCC(C)C)CC2,inactive,,inactive,inactive,inactive,inactive,,inactive,inactive,inactive
NS(=O)(=O)c1cc2c(cc1Cl)NC(C1CC3C=CC1C3)NS2(=O)=O (stereo not drawn),inactive,inactive,inactive,inactive,inactive,inactive,,inactive,inactive,inactive
ClC(Cl)(Br)Br,inactive,inactive,inactive,inactive,inactive,inactive,,inactive,inactive,
CO[Si](CCCOCC1CO1)(OC)OC (stereo not drawn),inactive,,inactive,inactive,inactive,inactive,,inactive,inactive,inactive
CCN(CC)CCOCCOC(=O)C1(c2ccccc2)CCCC1,inactive,inactive,inactive,inactive,inactive,inactive,,inactive,inactive,inactive
CS(=O)(=O)O,inactive,inactive,inactive,inactive,inactive,inactive,,inactive,inactive,inactive
COC(=O)c1c(Cl)c(Cl)c(C(=O)OC)c(Cl)c1Cl,inactive,inactive,inactive,inactive,inactive,inactive,inactive,,,
CC(NC(CCc1ccccc1)C(=O)O)C(=O)N1C(=O)N(C)CC1C(=O)O (stereo not drawn),inactive,inactive,inactive,inactive,inactive,inactive,,inactive,inactive,inactive
O=C(CCCN1CCC(O)(c2cccc(C(F)(F)F)c2)CC1)c1ccc(F)cc1,inactive,inactive,,inactive,inactive,inactive,inactive,inactive,inactive,inactive
O=C(CCCN1CCN(c2ccccn2)CC1)c1ccc(F)cc1,inactive,inactive,inactive,,inactive,inactive,inactive,,inactive,inactive
Cc1cc2c(cc1S(N)(=O)=O)S(=O)(=O)CCC2,inactive,inactive,inactive,,inactive,inactive,inactive,inactive,inactive,
C=C(C)CS(=O)(=O)O,,inactive,inactive,,inactive,inactive,inactive,,inactive,inactive

Structure (SMILES),Potency [1],Potency [2],outcome [3],outcome [4],outcome [5],outcome [6],outcome [7],Potency [8],outcome [9],Potency [10]
O=C1CCCN1C1CCCCC1,inactive,,inactive,,inactive,inactive,inactive,,inactive,inactive
Cc1c(NC(C)C)c(=O)n(-c2ccccc2)n1C,inactive,inactive,inactive,,inactive,inactive,,inactive,inactive,inactive
O=C(O)c1ccccc1OP(=O)(O)O,inactive,inactive,,inactive,inactive,inactive,inactive,inactive,inactive,inactive
N=C(N)c1ccc2cc(OC(=O)c3ccc(N=C(N)N)cc3)ccc2c1,inactive,inactive,inactive,,inactive,inactive,inactive,,inactive,inactive
C/C=C(\C)C#N,inactive,inactive,inactive,,inactive,inactive,,inactive,inactive,inactive
Cc1ccc(=O)n(-c2ccccc2)c1,inactive,inactive,inactive,,inactive,inactive,inactive,inactive,inactive,inactive
CN(C(=O)c1c(O)c2ccccc2n(C)c1=O)c1ccccc1,inactive,inactive,,inactive,inactive,inactive,inactive,inactive,inactive,inactive
CCCCOCCOCCOCCCC,inactive,inactive,inactive,,inactive,inactive,inactive,inactive,inactive,inactive
N=C(N)c1ccc(OCCCOc2ccc(C(=N)N)cc2)cc1,inactive,inactive,,inactive,inactive,inactive,inactive,inactive,inactive,inactive
O=C(O)COc1nn(Cc2ccccc2)c2ccccc12,inactive,inactive,inactive,,inactive,inactive,inactive,inactive,inactive,inactive
CCCN(CCC)CCc1cccc2c1CC(=O)N2,inactive,inactive,inactive,,inactive,inactive,inactive,inactive,inactive,inactive
Cc1sccc1Br,inactive,inactive,inactive,,inactive,inactive,inactive,,inactive,inactive
NC(=O)COCCN1CCN(C(c2ccccc2)c2ccc(Cl)cc2)CC1 (stereo not drawn),inactive,inactive,inactive,,inactive,inactive,inactive,,inactive,2660 nM (active)
Brc1c(NC2=NCCN2)ccc2nccnc12,inactive,inactive,inactive,,inactive,inactive,inactive,inactive,inactive,inactive
C1CN(CCOCCN2CCOCC2)CCO1,inactive,inactive,inactive,,inactive,inactive,inactive,,inactive,inactive
CC(C)CNCC(C)C,inactive,inactive,inactive,,inactive,inactive,inactive,inactive,inactive,
NS(=O)(=O)c1cc(C(=O)NN2C[C@H]3[C@H]4CCC(C4)[C@H]3C2)ccc1Cl,inactive,inactive,inactive,,inactive,inactive,inactive,,inactive,inactive
COC(=O)CCSCCC(=O)OC,inactive,,,inactive,inactive,inactive,inactive,inactive,inactive,inactive
CCCCCCCCCCCCN(CCCCCCCCCCCC)CCCCCCCCCCCC,inactive,inactive,inactive,,inactive,inactive,,,inactive,inactive
C[C@H](NC(CCc1ccccc1)C(=O)O)C(=O)N1CCC[C@H]1C(=O)O (stereo partly drawn),inactive,inactive,inactive,,inactive,inactive,inactive,inactive,inactive,inactive
COC(=O)NN,inactive,inactive,inactive,,inactive,inactive,inactive,inactive,inactive,inactive

# — PubChem BioAssay (Tox21)
